Experimental data published in PubChem BioAssay AID449762 (Southern Research Specialized Biocontainment Screening …, 2010).
About 1,900 (0.58%) of roughly 330,000 compounds were called active. About 4% were inconclusive and are not listed. Only a sample is shown. Measured potencies and affinities stand elsewhere. Values without a mark were called inactive. Rule as the data show it: inconclusive = inhibition above about 70% without an active follow-up result; inactive = below that.

Test: M. tuberculosis growth inhibition, HTS (AID 449762);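 also: bacterial growth assessed after seven days of incubation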
Conditions: M. tuberculosis H37Rv growth inhibition, 7H9 media; at 25 µM; hits give high values

Row | Compound | inhibition [%]
1 | COc1cc2cnc(-c3ccccc3)cc2cc1OC | 61.6
2 | CN(C)/C=N/NC(=O)c1ccc(Cl)cc1 | -3.16
3 | O=C(CCCCCn1nnc2ccccc2c1=O)Nc1ccccc1F | -1.21
4 | COc1ccc(CNC(=O)CN(Cc2ccc(Cl)cc2)S(=O)(=O)c2ccccc2)cc1 | -11.8
5 | CCC(=O)Nc1cc(-c2nn(C)c(=O)c3ccccc23)ccc1N1CCCCC1 | -0.54
6 | CC(=O)Nc1cc(-c2nn(C)c(=O)c3ccccc23)ccc1N1CCCCC1 | 5.24
7 | CC(=Nc1ccc2c(c1)CCC2)c1c(O)n(-c2ccccc2)c(=O)[nH]c1=O | 0.86
8 | Cc1cccc(CS(=O)(=O)Cc2ccc(C(=O)NCCCN3CCOCC3)o2)c1 | -7.1
9 | COc1cc(Cl)c(C)cc1NC(=O)COC(=O)C(NS(=O)(=O)c1ccc(Cl)cc1)C(C)O (centres undefined) | -9.26
10 | Cc1ccc(NC(=O)COC(=O)C(NS(=O)(=O)c2ccc(Cl)cc2)C(C)O)cc1 (centres undefined) | -2.52
11 | OCC(CBr)(CBr)CBr | -6.91
12 | CCC1=NC(c2ccc(OC)cc2)N(O)C1(C)C (centres undefined) | -1.62
13 | CC(O)(CS(=O)(=O)Cc1ccccc1)C(=O)Nc1cccc(C(F)(F)F)c1 (centres undefined) | 8.28
14 | Cc1[nH]c2ccccc2c1/C=N/Nc1nc(Nc2ccc(F)cc2)nc(N2CCOCC2)n1 | 62.1
15 | C(=N\Nc1nc(Nc2ccccc2)nc(N2CCOCC2)n1)/c1c[nH]c2ccccc12 | 41.1
16 | O=c1[nH]c(C2CCN(S(=O)(=O)c3ccc4c(c3)OCCO4)CC2)nc2c1nnn2Cc1ccc(F)cc1 | 37.9
17 | Cc1ccc(C)c(S(=O)(=O)N2CCC(c3nc4c(nnn4Cc4ccc(F)cc4)c(=O)[nH]3)CC2)c1 | 7.99
18 | Cn1c(CC(=O)Nc2ccc(F)cc2)c(Sc2ccccc2)c2ccccc21 | 3.85
19 | NC(=O)C1CCCN(C(=S)NCc2ccc3c(c2)OCO3)C1 (centres undefined) | -1.44
20 | CCOc1cc(/C=C/C(=O)OCC(=O)NCC2CCCO2)cc(Cl)c1OC (centres undefined) | 1.07
21 | O=C(C1CC1)N1N=C(c2ccc(Cl)cc2)CC1(O)C(F)(F)F (centres undefined) | 49
22 | O=C(c1ccc(Cl)cc1)N1CCCC(c2ccccc2)=N1 | 2.03
23 | CCN(CCO)C(=S)Nc1cc(S(=O)(=O)N(C)C)ccc1C | -0.4
24 | CCOC(=O)c1c(C)[nH]c(C(=O)N2CCN(c3ccc(OC)cc3)CC2)c1C | 53.5

Row | Compound | inhibition [%]
25 | CCOC(=O)c1[nH]c(C)c(C(=O)N2CCN(c3ccc(OC)cc3)CC2)c1C | -0.98
26 | C[C@H](CO)N1C[C@H](C)[C@H](CN(C)Cc2ccncc2)Oc2ccc(NC(=O)Nc3ccc(C(F)(F)F)cc3)cc2CC1=O | 62.2
27 | CN(C)CCCNC(=O)c1ccc(-c2ccccc2)cc1 | -5.39
28 | C=CCNC(=O)c1ccc(-c2nc(-c3ccccc3)cs2)cc1 | 1.66
29 | O=C(NN=C1CCCC1)c1cccc(O)c1 | -8.1
30 | CCCNC(=O)CSc1n[nH]c(=O)n1CCc1ccccc1 | 7.69
31 | CCOC(=O)c1c(NC(=O)CCN2C(=O)c3cccc([N+](=O)[O-])c3C2=O)sc(C(=O)OC(C)C)c1C | 3.56
32 | CCOc1ccc(NC(=O)CC2CC(C)(C)OC2=O)cc1 (centres undefined) | -2.88
33 | CCOc1ccc(Nc2nc(-c3cccnc3)cs2)cc1 | 4.09
34 | CC(=O)Nc1ccc(NC(=O)C(C)OC(=O)c2cc(S(=O)(=O)N(C)C)ccc2N2CCCC2)cc1 (centres undefined) | 1.92
35 | Cc1ccc(C2=NC(C)(C)NC2=O)cc1 | 11.8
36 | O/N=C/c1ccnc(SCc2ccccc2)n1 | 16.4
37 | CSc1nccc(N/N=C/c2ccccc2)n1 | 0.53
38 | CC(CN1CCC(O)CC1)c1ccccc1 (centres undefined) | -0.24
39 | Clc1ccccc1CNC1CN2CCC1CC2 (centres undefined) | -2.13
40 | FC(F)(F)c1nnc2ccc(N3CCCC3)nn12 | -7.59
41 | FC(F)(Cl)c1nnc2ccc(Sc3ccccn3)nn12 | 2.59
42 | COC(=O)c1cnc2ccccc2n1 | -3.05
43 | O=C(OCc1c(F)cccc1Cl)c1cnc2ccccc2n1 | 48.8
44 | CC(C)C(NS(=O)(=O)c1cccs1)C(=O)NCCCN1CCCCCC1 (centres undefined) | -1.69
45 | COc1ccc(OCCCC(=O)Nc2ccc(N3CCCCC3)cc2)cc1 | -1.89
46 | CCCc1nnc(NC(=O)CCC(=O)N2CCN(c3nc(C)cc(C)n3)CC2)s1 | 0.06
47 | COc1ccc(S(=O)(=O)Cc2ccc(C(=O)NCCCN3CCc4ccccc4C3)o2)cc1 | -0.56
48 | COc1cccc(OC)c1OCCCCc1c(C)n[nH]c1C | 4.51

Row | Compound | inhibition [%]
49 | COc1cccc(OC)c1OCCCCCc1c(C)n[nH]c1C | -7.6
50 | COCC(C)NC(=O)Cc1ccc(F)cc1 (centres undefined) | -4.61
51 | O=C(NC1CCN(Cc2ccccc2)CC1)c1cccc(S(=O)(=O)Nc2ccc(F)cc2)c1 | 37.8
52 | COc1ccc(NS(=O)(=O)c2cccc(C(=O)NC3CCN(Cc4ccccc4)CC3)c2)cc1 | 6.7
53 | COCc1cc(C)nc(SCc2ccccc2)c1C#N | 15.8
54 | COc1ccc(/C=C/C(=O)Oc2cccc(/C=N/NC(=O)c3cccc(F)c3)c2)cc1 | 7.76
55 | O=C(Oc1cccc(-n2cnnn2)c1)c1ccccc1Cl | -11.6
56 | CCc1ccccc1NC(=O)c1noc(C(C)C)c1[N+](=O)[O-] | 2.17
57 | Cc1ccc(NC(=O)c2noc(C(C)C)c2[N+](=O)[O-])cc1 | 0.01
58 | COc1ccc(C(C(=O)NC2CCCC2)N(Cc2ccco2)C(=O)c2snc(C(N)=O)c2N)cc1OC (centres undefined) | 3.33
59 | COc1cccc(/C=N/NC(=O)c2cccc([N+](=O)[O-])c2)c1OS(=O)(=O)c1ccccc1 | -10.3
60 | Cc1nc(-c2ccc(NC(=O)C3CC3)cc2)cs1 | 37.4
61 | Cc1cc(Nc2cc(N3CCN(C)CC3)nc(Sc3ccc(NC(=O)C4CC4)cc3)n2)n[nH]1 | 3.52
62 | COc1cccc(NC(=O)Cn2c(=O)n(-c3ccccc3)c(=O)c3oc4ccccc4c32)c1 | -3.21
63 | Cc1ccc2c(c1)c1c(n2C)C(C(N)=O)CCC1 (centres undefined) | -14.2
64 | Cn1c(CNc2nc3ccccc3n2CCN2CCCCC2)nc2ccccc21 | 1.84
65 | c1ccc(Cn2c(CNc3nc4ccccc4n3CCN3CCOCC3)nc3ccccc32)cc1 | 10.7
66 | Cc1ccc(C(=O)N/C(=C/c2cccs2)C(=O)NCCCn2ccnc2)cc1 | -0.44
67 | O=C(NCCCSc1ccccc1)c1cccnc1 | 2.65
68 | O=C(Cc1ccccc1)N/N=C/c1ccccn1 | -3.52
69 | NC(=O)N/N=C/c1ccc2cccc(OCc3ccccc3)c2n1 | 12.6
70 | CC(N)(C(=O)O)c1cccc(OCc2cccc(Cl)c2)c1 (centres undefined) | -9.95
71 | CN(C(=O)CSc1nccc(=O)[nH]1)C1CCCCC1 | -5.2
72 | CCCn1c(Nc2ccccc2C)nc2ccccc21 | -13.5

Row | Compound | inhibition [%]
73 | CCCn1c(Nc2ccccc2)nc2ccccc21 | 3.3
74 | CCN1CCN(Cc2cc(Br)ccc2O)CC1 | -0.17
75 | CC(C)CCC(C)NC(=O)CN1C(=O)NC(C)(c2ccc3ccccc3c2)C1=O (centres undefined) | -6.81
76 | COc1ccc(C(=O)OCC(=O)NC2CC2)cc1F | 2.71
77 | CCNC(=S)NCc1ccco1 | 8.6
78 | NNC(=S)NCc1ccco1 | -5.28
79 | CC[C@@H]1CN(C)[C@H]2Cc3c([nH]c4ccccc34)C(=O)C[C@@H]1[C@@H]2C(=O)OC | -5.83
80 | COc1ccc(C2CC(c3ccc(Cl)cc3)n3nc(N)nc3N2)cc1 (centres undefined) | 1.53
81 | CCCc1nn2c(=O)c(C(c3cccc(Cl)c3)c3c(O)nc4sc(CCC)nn4c3=O)c(O)nc2s1 | -6.75
82 | COc1ccc(NC(=O)CCc2nnc3ccc(N4CCC(C)CC4)nn23)cc1 | -0.59
83 | CCOc1ccc(NC(=O)CCc2nnc3ccc(N4CCN(C)CC4)nn23)cc1 | 1.67
84 | O=C1CCCc2c1nc(-c1ccc([N+](=O)[O-])cc1)n2O | 0.46
85 | CC(C)CNC(=O)/C(C#N)=C1\N=C(NC(=O)c2ccco2)c2ccccc21 | 12.4
86 | Cc1cc(OC(F)F)ccc1NC(=O)Nc1ccc([N+](=O)[O-])cc1 | 17.3
87 | O=C(Nc1ccc(OC(F)F)c(Cl)c1)Nc1ccc2c(c1)OCO2 | 5.38
88 | Cc1ncc([N+](=O)[O-])n1CC(=O)NC1CCCCCC1 | 0.9
89 | O=C(Cc1ccc([N+](=O)[O-])cc1)OCc1c(F)cccc1Cl | 7.51
90 | CC(C)N(Cc1ccccc1)CC(O)COc1ccc(S(=O)(=O)N2CCOCC2)cc1Cl (centres undefined) | 1.09
91 | O=c1cc(-c2ccccc2O)nc(-c2ccccc2)[nH]1 | 15.5
92 | Cc1nn(-c2ccc(F)cc2)c(Cl)c1/C=C(\CC(=O)O)c1nc2ccccc2s1 | -5.29
93 | Cc1cc(C)c(C(=O)COC(=O)[C@H](C)Nc2ccc(C(F)(F)F)cc2[N+](=O)[O-])c(C)c1 | -3.25
94 | COc1ccc(C(=O)COC(=O)[C@H](C)Nc2ccc(C(F)(F)F)cc2[N+](=O)[O-])c(OC)c1 | 11.7
